Data published in PubChem BioAssay AID590 (National Center for Advancing Translational Sciences (NCATS), 2007).
Out of some 59,000 compounds screened, about 6,500 (11%) were called active. Roughly 15% stayed inconclusive and do not appear here. Cut-off read from the data, not from the text of the source: active = max dye-equivalent concentration above about 10 nM; inconclusive = mostly about 1.1 nM to 9.6 nM; inactive = weaker than that. The entries come from a sample that favours actives as a whole.

assay: qHTS Assay for Spectroscopic Profiling in A350 Spectral Region; details: Compound autofluorescence, 340/450 nm, Alexa 350 dye-equivalents; hits give high values

Structure (SMILES)	max dye-equivalent concentration
CN1CCN(C(=O)C2C3C=CC(C3)C2C(=O)O)CC1 (stereo not given)	inactive
CCN1C(=O)C(C(=O)NC(C)c2ccccc2)C2CC1(C)Oc1ccccc12 (stereo not given)	inactive
CCC(=O)Nc1ccc(C(=O)CSc2nnc(CNc3ccc(Cl)cc3)o2)cc1OC	inactive
CC(C)c1ccc(NC(=O)NC2CCCCC2)cc1	inactive
CCCn1c(SCC(=O)c2ccc3c(c2)OCCO3)nnc1C(C)C	inactive
O=C(Nc1cccc(NC(=O)N2CCN(c3ccccc3)CC2)c1)N1CCN(c2ccccc2)CC1	inactive
CCOC(=O)c1cc2n(c1N)-c1ccccc1C2=O	inactive
CC(Cc1cccs1)NC(=O)NC1CCCCC1 (stereo not given)	inactive
COc1ccc(C(=O)NC(=O)CSc2nnc(-c3ccco3)n2-c2ccccc2)cc1	inactive
Cn1c(=O)c2c(ncn2CC(=O)N2CCN(c3ccccc3)CC2)n(C)c1=O	inactive
Cc1nc2cnc(Oc3cccc(Cl)c3)nc2n(C2CC2)c1=O	inactive
Cc1ccccc1-c1nnn(CC(=O)c2ccc(S(=O)(=O)N3CCCC3)cc2)n1	inactive
O=C(CSc1nc2ccccc2o1)N1CCN(c2ccc(Cl)cc2)CC1	inactive
Cc1nc2nc3c(cn2n1)C(=O)CC(c1ccccc1)C3 (stereo not given)	inactive
Cn1cc(-c2nc3cnc(N4CCNCC4)nc3n(CCC#N)c2=O)c2ccccc21	inactive
COc1ccc(C(=O)N2CCC[C@@]3(CCN(C(=O)NC(C)C)C3)C2)cc1	inactive
O=C(Nc1cccnc1)c1ccc2c(c1)OCO2	inactive
CCOC(=O)COc1ccc(Cl)cc1C1NC(=O)NC(C)=C1C(C)=O (stereo not given)	inactive
CCOC(=O)N1CCN(CC(=O)c2ccc3c(c2)CCN3)CC1	17 nM (active)
CCOC(=O)N1CCC(NC(=O)CCc2cn(C)c3ccccc23)CC1	470 nM (active)
COC(=O)C1=C(C)NC2=C(C(=O)c3ccccc32)C1c1ccc(-c2ccc(C(=O)O)cc2)o1 (stereo not given)	inactive
O=c1[nH]nc(CSCc2ccccc2Cl)[nH]1	inactive
CS(=O)(=O)N(CC(=O)NCc1ccco1)c1ccc2c(c1)OCO2	29 nM (active)
O=C(O)CCN1C(=O)CC2(CCCCC2)C1=O	inactive

Structure (SMILES)	max dye-equivalent concentration
Cc1ccc(C(=O)CS(C)(=O)=O)cc1	19 nM (active)
CC(=O)c1ccc(-n2nnnc2SCC(=O)N2CCN(C(=O)c3ccco3)CC2)cc1	inactive
COc1ccc(OC)c(C(=O)CSc2nnc(-c3cccs3)o2)c1	150 nM (active)
CC(C)c1nnc(NC(=O)C2CCCN2S(=O)(=O)c2ccc(Cl)cc2)s1 (stereo not given)	inactive
CC(C)(CNCC(O)c1ccccc1)N1CCOCC1 (stereo not given)	inactive
Cn1c(=S)c2[nH]c(SCCCc3ccccc3)nc2n(C)c1=O	12 nM (active)
C[N+](C)(CCCCCC[N+](C)(C)CCCN1C(=O)c2cccc3cccc(c23)C1=O)CCCN1C(=O)c2cccc3cccc(c23)C1=O	260 nM (active)
CCOC(=O)C1C(=O)C=C(c2ccc(OC)cc2)CC1c1ccco1 (stereo not given)	11 nM (active)
Cc1cc(C)c2c(n1)nn1c(N3CCOCC3)cc(C)nc21	7500 nM (active)
CC(C)C(=O)N1c2ccccc2NC2=C(C(=O)CCC2)C1c1ccc(N(C)C)cc1 (stereo not given)	inactive
Cc1ccc2c(c1)c1ncnc(N3CCc4ccccc4C3)c1n2C	140 nM (active)
Cc1ccc(-c2noc(-c3ccccc3C(=O)NCC3CCCO3)n2)cc1 (stereo not given)	inactive
CC(C)(C)c1nc(NCC2CCCO2)c2nnn(Cc3ccccc3)c2n1 (stereo not given)	inactive
CC(C)NS(=O)(=O)c1ccc(OCC(=O)Nc2ccc3c(c2)OCCO3)cc1	inactive
CC1(C)CC(=O)c2cc(OCC(=O)NCC3CCCO3)ccc2O1 (stereo not given)	1600 nM (active)
CCOc1c(N2CCCCC2)c(=O)c1=O	inactive
c1cnc(NC2C3CC4CC(C3)CC2C4)nc1 (stereo not given)	inactive
COc1ccc(S(=O)(=O)N(CCCN2CCCC2=O)Cc2cc3c(C)ccc(C)c3[nH]c2=O)cc1	13 nM (active)
CC(CN1CCCCC1)OC(=O)c1ccccc1Cl (stereo not given)	inactive
O=C(CSc1nc2ccccc2o1)N1CCN(c2ccccc2)CC1	inactive
CC(=O)N(Cc1cccs1)C1CCOC(C)(C)C1 (stereo not given)	inactive
CCOC(=O)c1sc(/N=C/Nc2nc(C)c(C(=O)OCC)s2)nc1C	10 nM (active)
CCOc1ccccc1N(CC(=O)NC1CCCCC1)C(=O)CCCC(=O)Nc1ccccn1	inactive
O=C(NCc1ccc(Cl)cc1)c1cc2c(nc3sccn32)s1	inactive

Structure (SMILES)	max dye-equivalent concentration
COc1ccc2c(c1OC)C(=O)OC2c1c(O)nc(SC)n(-c2ccccc2)c1=O (stereo not given)	inactive
COc1ccc(OCC(=O)N2CCN(C(=O)c3cccs3)CC2)cc1	inactive
COc1ccccc1N1CCN(C(=O)CN(Cc2ccc(Cl)cc2)S(C)(=O)=O)CC1	inactive
Cc1cccc(N2CCN(S(=O)(=O)c3ccc4c(c3)c(=O)n(C)c(=O)n4C)CC2C)c1 (stereo not given)	inactive
CCSC1=C(C#N)C(=O)n2c1cc1c2CCCC1	inactive
Cc1cc(=O)cc(C)[nH]1	inactive
CC(C)OC(=O)C(C#N)c1nc2ccccc2nc1N1CCN(Cc2ccc3c(c2)OCO3)CC1 (stereo not given)	120 nM (active)
O=S(=O)(c1cccs1)N1CCN(Cc2ccccc2)CC1	inactive
CCCc1[nH]nc2c1C(c1c(C)nn(-c3ccccc3)c1Cl)C(C#N)=C(N)O2 (stereo not given)	inactive
Cc1cc(Cl)ccc1OCC(=O)Oc1c(Cl)c(Cl)c(Cl)c(Cl)c1Cl	inactive
COc1cc(-c2noc(C3CCCN(S(=O)(=O)c4cccc(Cl)c4)C3)n2)cc(OC)c1OC (stereo not given)	inactive
O=C(OCC(=O)N1CCCC1)c1ccco1	inactive
COc1cc2[nH]c(=S)n(CCN3CCCCC3C)c(=O)c2cc1OC (stereo not given)	inactive
O=C(O)/C(=C/c1c(C(=O)O)[nH]c2cc(Cl)cc(Cl)c12)c1ccccc1	inactive
COCCn1nnnc1CN1CCC(NC(=O)Nc2cccc(OC)c2)CC1	inactive
COc1ccccc1NC(=O)C1=C(C)Nc2ncnn2C1c1ccc(C)o1 (stereo not given)	inactive
Cc1cc(C)c2nc3c(c([C@H](O)[C@@H]4CCCCN4)c2c1)CC/C3=C/c1ccc(Cl)cc1	inactive
CCn1c(Cc2ccccc2)nnc1SCC(=O)Nc1ccccc1	inactive
Cc1ccccc1NC(=O)Cc1nnc(SCC(=O)N2CCN(c3ccccc3)CC2)n1C	inactive
O=S(=O)(NCc1ccccn1)c1ccc(Br)s1	inactive
CC12CCC(C(=O)N3CCN(c4ncccn4)CC3)(c3nc4ccccc4nc31)C2(C)C (stereo not given)	inactive
c1coc(CNc2ncnc3ccccc23)c1	inactive
